According to PubChem BioAssay (NCI):
The panel holds about 79,000 compounds, 15% with a hit somewhere; the sample as a whole holds those more often. Unmarked numbers belong to inactive results. Calls of active or inactive are those of the source. Cut-off read from the data, not from the text of the source: active = growth inhibition above about 70%; inactive = the rest.

How the values were obtained:
[1] = NCI Yeast Anticancer Drug Screen. Data for the rad50 strain (AID 155);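 note: 0% = growth of vehicle-only cultures of the same strain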; conditions: S. cerevisiae rad50 strain growth inhibition, active compounds read high
Method in brief: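 Inhibition values express reduced yeast growth in compound-treated cultures relative to vehicle-treated controls.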

[2] = NCI Yeast Anticancer Drug Screen. Data for the mec2-1 strain (AID 157); conditions: S. cerevisiae mec2-1 strain, active compounds read high
Method in brief: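 Strain: mec2-1 (DNA repair/cell cycle alteration). Compound exposure, then growth measured; inhibition expressed relative to vehicle.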

[3] = NCI Yeast Anticancer Drug Screen. Data for the sgs1 mgt1 strain (AID 161);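 note: 0% = growth of cultures given vehicle only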; conditions: S. cerevisiae sgs1 mgt1 strain, active compounds read high
Method in brief: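 Inhibition of yeast growth, normalised to vehicle-treated controls, is reported for a strain bearing genetic alterations in DNA damage repair.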

[4] = NCI Yeast Anticancer Drug Screen. Data for the cln2 rad14 strain (AID 165);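 note: 0% = growth equal to vehicle treated cultures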; conditions: S. cerevisiae cln2 rad14 strain, active compounds read high
Method in brief: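 Compounds are applied to the cln2 rad14 yeast strain, and growth is then compared with that of vehicle-treated cultures to give inhibition.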

[5] = NCI Yeast Anticancer Drug Screen. Data for the bub3 strain (AID 167); conditions: S. cerevisiae bub3 mutant strain, active compounds read high
Method in brief: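 Steps: expose the mutant yeast strain to compound; grow alongside vehicle-treated cultures; measure growth; express inhibition against the vehicle cultures.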

[6] = NCI Yeast Anticancer Drug Screen. Data for the mlh1 rad18 strain (AID 175); conditions: S. cerevisiae mlh1 rad18 strain growth inhibition, active compounds read high
Method in brief: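 Read-out is yeast growth inhibition, calculated against vehicle-only controls. The compound was applied to a strain engineered with DNA damage repair alterations.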

[7] = at 5.0 µM (retest, dose inferred, filed as 0.5)
[8] = at 50.0 µM (retest, dose inferred, filed as 5.0)

Structure (SMILES) | growth inhibition [1, 7] | growth inhibition [1, 8] | growth inhibition ([1]; at 50.0 µM) | growth inhibition [2, 7] | growth inhibition [2, 8] | growth inhibition ([2]; at 50.0 µM) | growth inhibition [3, 7] | growth inhibition [3, 8] | growth inhibition ([3]; at 50.0 µM) | growth inhibition [4, 7] | growth inhibition [4, 8] | growth inhibition ([4]; at 50.0 µM) | growth inhibition [5, 7] | growth inhibition [5, 8] | growth inhibition ([5]; at 50.0 µM) | growth inhibition [6, 7] | growth inhibition [6, 8] | growth inhibition ([6]; at 50.0 µM)
CN(C)[PH+](N(C)C)N(C)C.CN(C)[PH+](N(C)C)N(C)C.[C-]#[O+].[C-]#[O+].[C-]#[O+].[C-]#[O+].[C-]#[O+].[C-]#[O+].[Co].[Co].[Hg] | 3% | 16% | 98.2% (active) | 3% | 16% | 99.7% (active) | 1% | 9% | 99.6% (active) | -3% | 2% | 99.2% (active) | 2% | 13% | 99.5% (active) | 5% | 20% | 98.8% (active)
COc1cc(N(CC(C)Br)CC(C)Br)ccc1N=Nc1ccccc1C(=O)O (configuration not stated) | 42% | 96% (active) | 65.2% | 26% | 95% (active) | 29.1% | 54% | 95% (active) | 32.4% | 52% | 98% (active) | 78.2% (active) | 52% | 92% (active) | 32.9% | 33% | 94% (active) | 80.2% (active)
C=NCC#N | 8% | 8% | -12.9% | -1% | 2% | -1.3% | 4% | 8% | 25% | 11% | 6% | 67.3% | 4% | -2% | 5.25% | 3% | 3% | 26.9%
CCCCSc1ccc(C(SCCN(CC)CC)c2ccccc2)cc1 (configuration not stated) | 12% | 99% (active) | 99.8% (active) | 11% | 100% (active) | 99.8% (active) | 45% | 100% (active) | 99.8% (active) | 32% | 99% (active) | 99.8% (active) | 36% | 99% (active) | 99.7% (active) | 27% | 99% (active) | 99.7% (active)
CCCCCCCCCCCCCC(=O)O[C@H]1CC[C@H](NC(=O)[C@H](OC)[C@H](O)[C@@H](O)[C@H](O)/C=C/C(C)C)C(=O)NC1 | -1% | 93% (active) | 88.1% (active) | 4% | 96% (active) | 87.4% (active) | -2% | 92% (active) | 89.5% (active) | 11% | 93% (active) | 71.5% (active) | 4% | 96% (active) | 92.2% (active) | -1% | 94% (active) | 85.6% (active)
O=C(CCl)Nc1ccc(Cl)cc1 | 3% | 44% | 54.6% | 1% | 29% | 59.5% | -2% | 44% | 67.3% | -2% | 16% | 40.9% | 1% | 40% | 51.9% | 1% | 45% | 61.2%
Cc1cc(N(CCCl)CCCl)ccc1C1N(Cc2ccc(Cl)cc2Cl)CCCN1Cc1ccc(Cl)cc1Cl | 42% | 85% (active) | 40.5% | -4% | 65% | 18.2% | 25% | 91% (active) | 57.5% | 14% | 60% | 14.4% | 22% | 92% (active) | 16.1% | 18% | 96% (active) | 52.2%
COS(=O)(=O)c1ccccc1 | 8% | -2% | -2.5% | 0% | -2% | -2.4% | -4% | 4% | 11.6% | 7% | -4% | -16.8% | 1% | 39% | -4.55% | 8% | -1% | 10.3%
C[Se]C([Se]C)=C([Se]C)[Se]C | 9% | 95% (active) | 29.5% | 3% | 91% (active) | 99% (active) | -1% | 99% (active) | 52% | 2% | 59% | 45.2% | 5% | 92% (active) | -0.4% | 1% | 94% (active) | 85.3% (active)
OC1CC([CH2][Hg][I])OC([CH2][Hg][I])C1 (configuration not stated) | 99% (active) | 98% (active) | 92.8% (active) | 100% (active) | 99% (active) | 97.3% (active) | 99% (active) | 99% (active) | 96.5% (active) | 99% (active) | 99% (active) | 97.2% (active) | 99% (active) | 99% (active) | 98.5% (active) | 99% (active) | 99% (active) | 86.2% (active)
CCCCCCCCCCC(=O)O.[Pb] | -14% | 2% | 55.5% | -10% | 6% | 5.05% | -7% | 9% | 38.5% | -2% | -1% | 14.2% | -1% | -4% | -16.1% | -5% | -12% | 68.2%
COC1OCCC[CH]1[Hg][Cl] (configuration not stated) | 98% (active) | 99% (active) | 99.2% (active) | 100% (active) | 99% (active) | 99.3% (active) | 99% (active) | 99% (active) | 99.5% (active) | 99% (active) | 99% (active) | 99.3% (active) | 99% (active) | 99% (active) | 99.5% (active) | 99% (active) | 99% (active) | 99.2% (active)
CCCCCCC(=O)[O][Hg][c]1ccccc1 | 99% (active) | 99% (active) | 99.3% (active) | 100% (active) | 100% (active) | 99.7% (active) | 100% (active) | 100% (active) | 99.7% (active) | 99% (active) | 99% (active) | 99% (active) | 99% (active) | 99% (active) | 99.4% (active) | 100% (active) | 99% (active) | 99.7% (active)
O=C1C(C(Nc2ccccc2)c2ccccc2)=C([O-])c2ccccc21.O=C1C(C(Nc2ccccc2)c2ccccc2)=C([O-])c2ccccc21.[Co+2] (configuration not stated) | 66% | 61% | 73.7% (active) | 42% | 62% | 55.6% | 42% | 51% | 73% (active) | 41% | 40% | 35% | 56% | 54% | 77.4% (active) | 45% | 64% | 65.5%
CC[PH+](CC)CC.[Cl][Au] | 98% (active) | 98% (active) | 89.8% (active) | 99% (active) | 99% (active) | 91.4% (active) | 97% (active) | 98% (active) | 91.3% (active) | 92% (active) | 99% (active) | 90.8% (active) | 99% (active) | 99% (active) | 89.8% (active) | 94% (active) | 99% (active) | 90.8% (active)
O=NNc1c[nH]c(=O)[nH]c1=O | 1% | 69% | 72.6% (active) | 0% | 14% | 5.85% | -1% | 29% | 17.1% | -5% | 12% | 4.3% | -1% | -12% | 0.3% | 3% | 39% | 21.1%
C(#C[PH+](c1ccccc1)c1ccccc1)c1ccccc1.C(#C[PH+](c1ccccc1)c1ccccc1)c1ccccc1.C(#C[PH+](c1ccccc1)c1ccccc1)c1ccccc1.[C-]#[O+].[C-]#[O+].[C-]#[O+].[Cr] | 29% | 35% | 83.2% (active) | 31% | 27% | 87% (active) | 14% | 17% | 86.8% (active) | 31% | 39% | 84.5% (active) | 44% | 39% | 88.2% (active) | 0% | 37% | 82.5% (active)
C=C1C(=O)O[C@@H]2C[C@@H](C)[C@@H]3C=CC(=O)[C@@]3(C)[C@@H](O)[C@H]12 | 16% | 16% | 9.25% | 2% | 19% | 17.4% | 3% | 31% | 27.5% | 11% | 14% | 22.1% | -18% | 3% | 22.9% | 11% | 27% | 32.2%
COc1cc(/C=C(/C)[N+](=O)[O-])ccc1O | 90% (active) | 99% (active) | 99.1% (active) | 13% | 100% (active) | 99.6% (active) | 42% | 54% | 99.5% (active) | 19% | 99% (active) | 98.6% (active) | 14% | 99% (active) | 99.1% (active) | 59% | 99% (active) | 99.2% (active)
